Assay outcomes as filed in PubChem.
This excerpt belongs to a sample that is enriched for hits.
nsP2pro primary: Primary qHTS for inhibitors of NSP2Pro chikungunya virus (CHIKV) | FRET peptide cleavage, nsP2pro, fluorescence 1 h | Potency, µM (doses to about 24.9 µM), most hits filed as inhibitors | 31,000 tested, 1.1% active | AID 1964107, 2024; note: nearly all actives have a fitted effect of over 60% in size
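Purified recombinant nsP2pro (150 nM final) in 10 mM Tris-HCl pH 8.0 with 0.01% Tween 20 was preincubated 15 min at room temperature with compound (7 concentrations, up to 25 uM). FRET peptide 2 substrate (2.5 uM final) was then added; fluorescence was read after 1 h.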
CHIKV nsP2 cell: Secondary cell base assay for inhibitors of NSP2Pro Chikungunya virus (CHIKV) | shares compounds with nsP2pro primary | cell-based CHIKV nsP2 protease reporter assay | Potency, µM (series often up to 51.1 µM), most hits filed as inhibitors | 450 tested, 10% active | AID 1964100, 2024; note: nearly all actives have a fitted effect of over 70% in size
CHIKV NSP2 FL: Selectivity profile for inhibitors of NSP2Pro chikungunya virus (CHIKV): Full length NSP2 enzyme counterscreen (CHIKV-NSP2); Full-length CHIKV NSP2 protease enzymatic counterscreen; AID 1964101, 2024; 410 tested, 39% active; Potency, µM (doses to about 50.7 µM), usual class: inhibitors; shares compounds with nsP2pro primary; note: nearly all actives have a fitted effect of over 65% in size
Furin counter: Selectivity profile for inhibitors of NSP2Pro chikungunya virus (CHIKV): Human furin counterscreen; Potency, µM (titrated, usually from 50.6 µM), actives largely listed as inhibitors; AID 1964102, 2024; shares compounds with nsP2pro primary; Recombinant human furin enzymatic counterscreen, fluorogenic substrate; 410 tested, 6% active
NS23 peptide cs: Selectivity profile for inhibitors of NSP2Pro chikungunya virus (CHIKV): Endogenous NS2/3 peptide Counterscreen. shares compounds with nsP2pro primary. 410 tested, 34% active. Purified CHIKV nsP2 protease, endogenous NS2/3 peptide cleavage. Potency, µM (series often up to 51 µM), hits mostly inhibitors; note: nearly all actives have a fitted effect of over 55% in size
Papain cs: Selectivity profile for inhibitors of NSP2Pro chikungunya virus (CHIKV): Papain Counterscreen | shares compounds with nsP2pro primary | purified papain protease activity, enzymatic inhibition | Potency, µM (series often up to 51 µM), most hits filed as inhibitors | 410 tested, 5% active | AID 1964104, 2024
Target sequence (P00784 whole entry, looked up): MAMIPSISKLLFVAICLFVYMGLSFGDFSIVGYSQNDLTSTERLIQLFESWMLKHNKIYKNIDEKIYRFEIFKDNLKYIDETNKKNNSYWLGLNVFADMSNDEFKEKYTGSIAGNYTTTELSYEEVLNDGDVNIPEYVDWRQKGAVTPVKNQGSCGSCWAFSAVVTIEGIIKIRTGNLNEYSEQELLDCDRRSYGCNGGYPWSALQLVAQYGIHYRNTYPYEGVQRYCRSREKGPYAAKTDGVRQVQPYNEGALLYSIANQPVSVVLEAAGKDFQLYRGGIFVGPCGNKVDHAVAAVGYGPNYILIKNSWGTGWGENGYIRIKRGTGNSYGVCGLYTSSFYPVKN
nsP2pro confirm: Confirmatory qHTS for inhibitors of NSP2Pro chikungunya virus (CHIKV); 410 tested, 43% active; CHIKV nsP2 protease enzymatic activity, qHTS; shares compounds with nsP2pro primary; Potency, µM (doses to about 25.5 µM), hits mostly inhibitors; note: nearly all actives have a fitted effect of over 75% in size
HCV NS3 4A cs: Selectivity profile for inhibitors of NSP2Pro chikungunya virus (CHIKV): NS34A-HCV Counterscreen | AID 1964106, 2024 | shares compounds with nsP2pro primary | Potency, µM (top dose mostly 50.9 µM), most hits filed as inhibitors | HCV NS3/4A protease biochemical counterscreen | 410 tested, 20% active; note: nearly all actives have a fitted effect of over 55% in size
Of the large screens only hits and unclear results are named; the others gave an inactive call (follow-up assays come after a bar, where shown); ! = not active in a repeat. Calls come from the whole dose curve.

OC[C@H]1O[C@@H](Oc2cccc3ccccc23)[C@H](O)[C@@H](O)[C@H]1O	none
Cc1cc(C)cc(NC(=O)c2cnn(-c3ccc(C)c(C)c3)c2C2CCNCC2)c1	none
N#Cc1ccc(-c2ccc(CNc3ccc(N4CCOCC4)cc3)o2)cc1	none
O=C(COc1ccccc1)N1C[C@@H]2C[C@H](C1)c1c(NS(=O)(=O)c3ccccc3)ccc(=O)n1C2	nsP2pro primary inconclusive | CHIKV nsP2 cell inactive | CHIKV NSP2 FL 16.3µM | Furin counter inactive | NS23 peptide cs inconclusive | Papain cs inactive | nsP2pro confirm inconclusive | HCV NS3 4A cs inconclusive
CC1(C)CC[C@]2(C(=O)O[C@@H]3O[C@H](CO)[C@@H](O)[C@H](O)[C@H]3O)CC[C@]3(C)C(=CCC4[C@@]5(C)C[C@@H](O)[C@H](O)[C@](C)(C=O)C5CC[C@]43C)[C@@H]2[C@@H]1O (stereo not given in full)	none
CN(CC(=O)NCc1ccc(F)cc1)S(=O)(=O)c1ccc2[nH]c3c(c2c1)CCCC3	none
COc1ccc(-c2ccc3nnc(CNC(=O)CCc4ccccc4)n3n2)cc1	none
COc1ccc(-c2cc([C@H]3CN4CC[C@H]3C[C@@H]4COC(=O)Nc3ccccc3)n(C)n2)cc1	none
O=C1Nc2ccccc2/C1=C/c1cc(O)ccc1O	nsP2pro primary 7.9µM | CHIKV nsP2 cell inconclusive | CHIKV NSP2 FL inconclusive | Furin counter inconclusive | NS23 peptide cs 23µM | Papain cs inactive | nsP2pro confirm 8µM | HCV NS3 4A cs 10µM
CCOC(=O)c1ccc(N2C(=O)c3n[nH]c(-c4ccco4)c3C2c2cccc(F)c2)cc1 (stereo not given)	none
C=CCNc1nnc(-c2cccc3ccccc23)o1	nsP2pro primary inconclusive | CHIKV nsP2 cell inactive | CHIKV NSP2 FL 23µM | Furin counter inconclusive | NS23 peptide cs inconclusive | Papain cs inactive | nsP2pro confirm 7.1µM | HCV NS3 4A cs inconclusive
CC1(C)OC(=O)CC(O)C2(C)C1CC(=O)C1(C)C2C(O)CC2(C)C(c3ccoc3)OC(=O)C3OC321 (stereo not given)	nsP2pro primary inconclusive | CHIKV nsP2 cell inactive | CHIKV NSP2 FL inactive | Furin counter inactive | NS23 peptide cs inactive | Papain cs inactive | nsP2pro confirm inactive | HCV NS3 4A cs inactive
Cc1ccc([C@@H]2CN(c3cc(N4CCC(O)CC4)ncn3)C[C@H]2N(C)C)cc1	none
Cc1ccc(-c2nc3cccc(C)n3c2Nc2ccc3c(c2)OCO3)o1	none | CHIKV nsP2 cell inactive | CHIKV NSP2 FL inactive | Furin counter inactive | NS23 peptide cs inactive | Papain cs inactive | nsP2pro confirm inactive | HCV NS3 4A cs inactive
O=C(CN1CCN(c2ccc(Cl)cc2)CC1)Nc1ccc(F)cc1F	none
Cc1ncc(CSSCc2cnc(C)c(O)c2CO)c(CO)c1O	none
Cc1ccc([S+](=O)([O-])N2CCN(c3nc4ncccc4o3)CC2)cc1	none
CCOc1cc(=O)n2c(c1C(=O)NC1CCCC1)CCCCC2	none
CC(=O)O[C@H]1CC(C)(C)CC2[C@@]13[C@H](O)C[C@]1(C)[C@@]2(CCC2[C@@]4(C)CC[C@H](O[C@@H]5OC[C@H](O[C@@H]6O[C@H](CO)[C@@H](O)[C@H](O)[C@H]6O[C@@H]6OC[C@@H](O)[C@H](O)[C@H]6O)[C@H](O)[C@H]5O[C@@H]5O[C@H](CO)[C@@H](O)[C@H](O)[C@H]5O)C(C)(C)C4CC[C@]21C)O[C@@H]3O (stereo not given in full)	none
c1cncc(OC[C@@H]2CCN2)c1	none
COc1ccc(N2Cc3cccc(C(=O)O)c3C2=O)c(OC)c1	none
C=C[C@](C)(O)CC[C@H]1C(C)=CC(=O)[C@H]2C(C)(C)CCC[C@]12C	none
Cc1cccc(N2CCN(c3ccc(NC(=O)c4ccccc4)cc3C(=O)O)CC2C)c1 (stereo not given)	nsP2pro primary inconclusive | CHIKV nsP2 cell inactive | CHIKV NSP2 FL 6.51µM | Furin counter inconclusive | NS23 peptide cs 16.3µM | Papain cs inactive | nsP2pro confirm 7.98µM | HCV NS3 4A cs 3.66µM
COc1cccc(CC(=O)N2CC[C@H]3C(=O)NCCCCCN(Cc4cccnc4)[C@@H]3C2)c1	none
OC[C@H]1O[C@@H](OC(CCCCc2ccc(O)cc2)CCc2ccc(O)cc2)[C@H](O)[C@@H](O)[C@@H]1O (stereo not given in full)	none
COC1C(O)C(C)OC(OC2C(CO)O[C@@H](O[C@@H]3CC4CCC5C(CC[C@]6(C)[C@@H](C7=CC(=O)OC7)CC[C@]56O)[C@@]4(C)[C@H](OC(C)=O)C3)C(O)C2O)C1O (stereo not given in full)	none
COC(=O)C1=CO[C@@H](O[C@@H]2O[C@H](CO)[C@@H](O)[C@H](O)[C@H]2O)[C@H]2[C@@H]1C=C[C@]21C=C([C@H](C)OC(=O)/C=C/c2ccc(O)cc2)C(=O)O1	nsP2pro primary 1.6µM | CHIKV nsP2 cell inactive | CHIKV NSP2 FL 3.4µM | Furin counter inactive | NS23 peptide cs inconclusive | Papain cs inactive | nsP2pro confirm 1.3µM | HCV NS3 4A cs inconclusive
CC(C)[C@@H](c1ccc(C(F)(F)F)cc1CN(Cc1cc(C(F)(F)F)cc(C(F)(F)F)c1)c1nnn(C)n1)N1CCC(C(=O)O)CC1	none
Cc1cc(C)cc(N2CCN(C(=S)Nc3cc(C)cc(C)n3)CC2)c1	none
CC(C)c1ccc(S(=O)(=O)c2cnc(SCC(=O)Nc3ccc4c(c3)OCCO4)[nH]c2=O)cc1	nsP2pro primary 3.98µM | CHIKV nsP2 cell inconclusive | CHIKV NSP2 FL inactive | Furin counter inactive | NS23 peptide cs inactive | Papain cs inconclusive | nsP2pro confirm inactive | HCV NS3 4A cs inactive
CN(Cc1cccn1C)C(=O)c1ccccc1Cl	none
C=C1[C@H]2CC[C@H](C(=O)O)[C@@]23CC[C@H](C3)C1(C)C	none
COc1ccc2cc(CNc3ccccc3)c(=O)n(CC(=O)Nc3ccc(C(C)=O)cc3)c2c1	none
O=C1Nc2ccccc2/C1=C\c1cc(F)c(O)c(F)c1	none
COc1ccc(C(=O)O)cc1COc1ccc(NC(C)=O)cc1	none
Nc1ccccc1S(=O)(=O)Nc1cccc2cccnc12	none
Cc1nccn1CCCC(=O)N1CC[C@](C)(O)[C@H](C)C1	none
O=C1Nc2ccccc2/C1=C\c1ccc(O)c(Cl)c1	none
